Rows were chosen to be rich in hits. Some 21% of all compounds tested hit in one or more screens of this group.
Pf growth 96h: inhibits malaria parasite growth, 96 h; Potency, µM (highest dose often 28.7 µM), inactives show at the top dose activity change, negative = inhibition, hits mostly inhibitors; 6.9% of 320,000 active; P. falciparum luciferase reporter growth, 96 h; AID 504834; further: potency means the concentration at half of the fitted maximal effect; on the % scale 0 is the no-effect control and ±100 the full control effect
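P. falciparum expressing integrated firefly luciferase, in erythrocytes at 2% hematocrit, 0.05% parasitemia, incubated with compounds 96 h at 37 C, 5% CO2. Growth inhibition read as loss of luminescence; two-generation exposure targets delayed-death apicoplast inhibitors.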
NS1 function inh: inhibitors of influenza NS1 protein function; Potency, µM (series often up to 46.1 µM), without a hit: at the highest dose activity, positive = more growth; 0.4% of 270,000 active; AID 2326; calls by dose curve; further: potency means the concentration at half of the fitted maximal effect; actives are rising curves; nearly all actives have a fitted effect of over 50% in size
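Read-out: OD600 growth recovery of NS1-expressing budding yeast. Cells grown overnight at 30C in -URA glucose medium, washed, resuspended and diluted 1:100 in 2% galactose assay medium, pH 6.0. Same strain lacking NS1 served as positive control.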
Cycloheximide cs: counter-screen for Shiga toxin inhibitors: cycloheximide protein synthesis inhibition; max response, %; cell reporter, cycloheximide protein synthesis inhibition counterscreen; 12% of 300,000 active; in the data active means max response mostly above about 13%, no sharp cut-off; inactive means mostly below about 14%; further: read at 38.3 µM for the half of the compounds with a filed dose; 0% is about no effect
Pf growth 48h: P. falciparum growth inhibition at 48 hours (one generation); P. falciparum luciferase growth in erythrocytes, 48 h; Potency, µM (series often up to 28.7 µM), for the others: top-dose activity change, negative = inhibition, usual class: inhibitors; 5.9% of 310,000 active; AID 504832; further: potency means the concentration at half of the fitted maximal effect; on the % scale 0 is the no-effect control and ±100 the full control effect
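Luminescence readout; reporter = integrated firefly luciferase in P. falciparum. RBC culture at 2% hematocrit, 0.1% parasitemia final, 37 C/5% CO2; decreased signal taken as growth inhibition.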
Shiga toxin inh: inhibitors of Shiga toxin in Vero cells | Vero cells, Shiga toxin protein synthesis inhibition reporter | inhibition, % at 38.7 µM | 9.2% of 290,000 active | AID 2315; in the data active means inhibition mostly above about 28%, no sharp cut-off; inactive means mostly below about 43%; further: 0% is about no effect
* = called active by the depositor; i = inactive; u = inconclusive; x = no result shown; [ ] = remark or other dose. Unless noted, the call rests on the fitted dose curve; in most records, active means well fitted inhibition curve with a large enough effect; inconclusive means small, poorly fitted or top-dose-only effect, or another doubt; inactive means no such curve, though single readings can be large or run the other way.

SMILES	Pf growth 96h	NS1 function inh	Cycloheximide cs	Pf growth 48h	Shiga toxin inh
COc1cccc(CCNC(=O)CCc2nnc(Cc3cc(OC)ccc3OC)o2)c1	-22%	-15%	28*	-12%	23*
Cc1nnc(NC(=O)CSc2nnc3c(n2)[nH]c2ccc(Br)cc23)s1	6%	11%	1	40%	-11
CCOc1ccc(C(=O)NCCCCNC(=O)c2ccc(OCC)cc2)cc1	5%	3%	7	44%	7
CCOC(=O)c1c(CSc2nc(C)cc(C)c2C#N)n(C)c2cc(Br)c(OC(C)=O)cc12	u	9%	-1	u	-10
Cc1ccc2c(COn3nnc4ccc(S(=O)(=O)N(C)C)cc43)cc(=O)oc2c1C	10µM*	-1%	-2	4%	-6
CCCCc1c(C)c2ccc(OC)c(/C(C)=N\O)c2oc1=O	24%	4%	19*	17%	35
CCCn1c(C(CO)Nc2nc(C)cs2)nc2ccccc21 (stereo unspecified)	31%	8%	3	29%	-5
COC(=O)c1[nH]c2cc(C)ccc2c1NC(=O)CN1CCN(C(=O)c2ccco2)CC1	3.3µM*	-10%	-3	u	-18
Nc1ccc2nc(SCc3cccc(F)c3)sc2c1	2%	x	42*	303%	152*
COC(=O)CCc1sc(NC2CCCCC2)nc1-c1ccc(OC)cc1	u	-20%	25*	1%	36
CN(C)c1ccc(/C=N/NC(=O)C(=O)/C=C2\NC3(CCCC3)Cc3ccccc32)cc1	2.6µM*	u	7	u	11
C/C(=N\NC(=O)c1ccc(F)cc1)c1cccc(NC(=O)c2cccc(F)c2)c1	-17%	-19%	16*	u	35*
Cn1c(=O)c(C(=O)CN2CC(=O)Nc3ccccc32)c(N)n(Cc2ccccc2)c1=O	5.2µM*	x	-2	-33%	-3
Cc1ccc2c(c1)N(CC(=O)N1CCN(c3nc4ccccc4s3)CC1)C(=O)C(C)O2 (stereo unspecified)	u	-5%	8	-7%	72
C=CCNC(=O)c1c(N)n(-c2ccc3c(c2)OCO3)c2nc3ccccc3nc12	u	-2%	-1	8%	-8
Cc1ccc(S(=O)(=O)N2CCCCC2)cc1NC(=O)c1cc(=O)[nH]c2ccccc12	u	x	x	-23%	x
CN(C)c1ccc(/C=N/NC(=O)c2ccc(Cl)cc2)cc1	79%	-19%	2	35%	18*
O=C(Nc1c(-c2ccccc2)nc2sccn12)c1ccccc1	-9%	7%	8	6%	19
O=C(c1cc2cc(F)ccc2[nH]1)N1CCc2ccccc2C1	u	-16%	20*	u	65*
CC(=O)c1ccc(-c2ccc(C(=O)N3CCN(c4ccc(F)cc4)CC3)o2)cc1	12µM*	x	21*	-11%	19
O=C(Nc1ccc(N2CCN(C(=O)c3ccco3)CC2)cc1)C(c1ccccc1)c1ccccc1	x	25%	7	u	-4
CCCN(CC(=O)Nc1ccc(F)c(F)c1F)C(=O)c1ccc2c(=O)n3c(nc2c1)CCC3	-14%	x	x	u	x
O=C(NC1CCCCCC1)C(=S)NC1CCCCC1	-11%	5%	10	63%	18
Oc1cc(Cl)ccc1Oc1ccc(Cl)cc1Cl	6µM*	x	-1	9.5µM*	7
COc1ccc(-c2cc3cc(OC)c(OC)cc3c(C)n2)cc1	u	-38%	34*	96%	75*
SMILES	Pf growth 96h	NS1 function inh	Cycloheximide cs	Pf growth 48h	Shiga toxin inh
COc1ccc(CC(=O)NCC2CCCN(Cc3ccc(SC)cc3)C2)cc1 (stereo unspecified)	-16%	4%	-1	-25%	x
O=C(NCC(c1cccs1)N1CCOCC1)c1cccc([N+](=O)[O-])c1 (stereo unspecified)	-10%	3%	0	4%	-21
Oc1ccc(C=Nc2ccccc2-c2nc3ccccc3[nH]2)c(O)c1	18%	-10%	13*	116%	51
CCOc1cc2[nH]c(=S)n(C3CC3)c(=O)c2cc1OCC	u	x	6	-8%	-16
Oc1ccc(-c2csc(-c3ccccc3)n2)cc1O	-28%	-199%	33*	105%	71*
CCOC(=O)C(NC(=O)NCc1ccc(F)cc1)(OCC)C(F)(F)F (stereo unspecified)	-15%	-3%	-3	4%	-5
CC1=CC=CN2C1=NC(=O)CC2(C)C(=O)N(CC(=O)NC1CCCC1)c1cc(C)cc(C)c1 (stereo unspecified)	u	x	1	6%	34
O=S(=O)(c1ccccc1)C1(C2CC(c3ccccc3)=NO2)CC(O)C1 (stereo unspecified)	u	2%	12*	35%	15
COCCNC(=S)Nc1ccc2[nH]c(=O)[nH]c2c1	16%	0%	-2	18%	-7
COc1ccc(/C=C/c2nnc(NC(=O)c3ccco3)s2)cc1	-3%	-3%	9	4%	41
COc1ccc(Sc2nc(-c3ccccn3)ncc2OC)cc1	3.3µM*	x	0	3.3µM*	24
COc1ccc(NC(=O)c2ccc3c(c2)OCO3)cc1[N+](=O)[O-]	15%	-1%	31*	77%	60*
O=c1[nH]c(CN2CCN(Cc3ccc4c(c3)OCO4)CC2)nc2ccccc12	8%	7%	8.6*	-10%	-10
Cc1ccc(-n2c(O)c(C=NCCN(C)C)c(=O)[nH]c2=O)cc1	17%	6%	1	11%	14
COc1ccc2c(c1)C(=O)[C@H](O)[C@@H](c1ccc(OC)c(Br)c1)O2	2.1µM*	-28%	19*	3.7µM*	54
COc1ccc(-c2nn(-c3ccccc3)cc2C(=O)Nc2ccc(C(=O)O)cc2)cc1	u	4%	-4	-15%	-7
COc1ccccc1-c1c(NC(=O)c2ccco2)n(C)c2ccccc2c1=O	-2%	6%	18*	-2%	36*
CCC(C)N(C(=O)CSc1nc(C)nc2ccccc12)C1CCS(=O)(=O)C1 (stereo unspecified)	15µM*	x	x	u	x
Cc1ccc(C2=NNC(c3cccc(F)c3)S2)cc1 (stereo unspecified)	12µM*	x	8	i	3
Cc1cccc(N2CCN(C(=O)COc3ccc4c(C)cc(=O)oc4c3C)CC2)c1C	u	6%	2	12µM*	-8
Nc1ccnn1Cc1ccc(Br)s1	-1%	13%	7	11%	2
S=c1[nH]ncn1-c1ccccn1	x	8%	2	15%	1
Cc1nnc(SC(=O)N2c3ccccc3Sc3ccccc32)s1	x	-9%	-3	10µM*	-12
O=C(O)CC1(CC(=O)Nc2ccc3c(c2)OCCCO3)CCCCC1	31%	0%	2	22%	3
Cc1c([N+](=O)[O-])cc(C(=O)NCc2ccc(F)cc2)cc1[N+](=O)[O-]	26%	-1%	2	-24%	16
C=CCn1c(SCC(=O)Nc2ccc(Br)cc2)nc(O)c(CC)c1=O	-1%	8%	-4	35%	-9
O=C1c2ccccc2C(O)(c2ccccc2)N1C1CC1 (stereo unspecified)	5%	9%	-2	29%	10
Cc1ccc(CNC(=O)CNC(=S)N(Cc2ccccc2)Cc2ccccc2F)cc1	u	-8%	10	u	20
O=C(c1ccccc1)n1c(=S)nc2ccccn21	5%[5.75 µM]	-14%	52*	227%	97*
CCOC(=O)C1=C(CNCc2ccccc2Cl)NC(=O)NC1c1cccc([N+](=O)[O-])c1 (stereo unspecified)	0.93µM*	x	-2	u	-4
